# Test results from PubChem BioAssay (NCATS).
# Results filed as inconclusive are left out. Calls of active or inactive are those of the source. Calls come from the whole dose curve; as a rule, active = well fitted curve in the direction sought with a large enough effect; inconclusive = small, poorly fitted or top-dose-only effect, or another doubt; inactive = no such curve, though single readings can be large; an effect the other way counts as inactive or inconclusive.
# Assays:
# [1] = target: DNA repair nuclease/redox regulator APEX1 (Homo sapiens) (UniProt P27695); assay: qHTS Validation Assay for Inhibitors of the Human Apurinic/apyrimidinic Endonuclease 1 (APE1) (AID 1705;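 note: TAMRA fluorescence gain over two minutes as APE1 cuts a quenched THF abasic duplex; series mostly up to about 57 µM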)
# How it was run: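 Activity read as rising fluorescence (598 nm emission, 525 nm excitation) from incision of a TAMRA/BHQ-2 duplex carrying a THF abasic site (50 nM). Compound and enzyme sat 15 min at RT before substrate start; signal change between first and third 60-s reads.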
# [2] = target: Endonuclease 4 (Escherichia coli (strain K12)) (UniProt P0A6C1); assay: Counterscreen for APE1 Inhibitors: qHTS Validation Assay for Inhibitors of Endonuclease IV (AID 1708)
# How it was run: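 The reaction buffer contained 50 mM Tris-HCl pH 7.5, 50 mM NaCl, 2 mM MgCl2, 1 mM DTT and 0.01% Tween-20. Incision of a 50 nM fluorophore/quencher THF substrate by 2 nM enzyme was measured kinetically.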
# [3] = qHTS for differential inhibitors of proliferation of Plasmodium falciparum line 7G8 (AID 1815);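 note: parasite growth measured after three days of incubation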; note: potency is the fitted concentration of half-maximal effect
# [4] = qHTS for differential inhibitors of proliferation of Plasmodium falciparum line GB4 (AID 1816); settings: Potency: Plasmodium falciparum GB4 proliferation inhibition;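 note: parasite growth measured after 72 h incubation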; note: potency is the fitted concentration of half-maximal effect
# [5] = qHTS for differential inhibitors of proliferation of Plasmodium falciparum line 3D7 (AID 1876); note: potency is the fitted concentration of half-maximal effect
# [6] = qHTS for differential inhibitors of proliferation of Plasmodium falciparum line D10 (AID 1877);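 note: parasites grown with compound for 72 h before DNA staining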; note: potency is the fitted concentration of half-maximal effect
# [7] = qHTS for differential inhibitors of proliferation of Plasmodium falciparum line Dd2 (AID 1882); settings: Potency: Plasmodium falciparum Dd2 proliferation inhibition; note: nearly all actives have a fitted effect of over 65% in size; note: potency is the fitted concentration of half-maximal effect
# How it was run: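 RBC culture, 0.3% parasitemia / 2.5% Hct final; cpd added by pin tool in DMSO; 72 h, 37 C, 5% CO2; lysis buffer + SYBR Green I, o/n RT dark; FI 485/535; norm. to artemisinin 0.29 uM and DMSO.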
# [8] = qHTS for differential inhibitors of proliferation of Plasmodium falciparum line W2 (AID 1883); settings: Potency: Plasmodium falciparum W2 proliferation inhibition;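 note: potency is the fitted concentration of half-maximal effect; parasites grown with compound for 72 h before lysis and staining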
# [9] = Counterscreen for APE1 Inhibitors: Fluorescent Dye Displacement Validation Assay (AID 1707)
# How it was run: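 Counterscreen flags promiscuous DNA binders: compounds displacing ThO from duplex DNA (abasic THF site, 50 nM) reduce 540 nm emission (480 nm excitation). ThO 250 nM final; Tris-HCl pH 7.5 with NaCl, MgCl2 and Tween-20.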
# DNA repair nuclease/redox regulator APEX1 (Homo sapiens), sequence (P27695 whole entry, looked up): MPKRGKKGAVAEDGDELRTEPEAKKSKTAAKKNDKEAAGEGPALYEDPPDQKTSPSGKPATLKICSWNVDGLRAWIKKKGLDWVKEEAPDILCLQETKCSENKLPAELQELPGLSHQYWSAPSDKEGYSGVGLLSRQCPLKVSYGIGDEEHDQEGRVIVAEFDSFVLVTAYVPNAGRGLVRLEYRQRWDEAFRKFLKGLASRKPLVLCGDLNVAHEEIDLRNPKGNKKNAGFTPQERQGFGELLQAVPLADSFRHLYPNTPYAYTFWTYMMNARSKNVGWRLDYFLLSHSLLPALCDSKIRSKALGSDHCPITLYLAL
Structure (SMILES),Potency [1],Potency [2],Potency [3],Potency [4],Potency [5],Potency [6],Potency [7],Potency [8],outcome [9]
CCc1c(C)[nH]c2c1C(=O)C(CN1CCOCC1)CC2 (configuration not stated),inactive,inactive,inactive,inactive,inactive,inactive,–,–,–
CC(C)[N+](C)(CCOC(=O)C1c2ccccc2Oc2ccccc21)C(C)C,–,inactive,12.6 µM (active),10 µM (active),3.98 µM (active),11.2 µM (active),–,8.91 µM (active),–
Cc1cc(C)c(/C=C2\C(=O)Nc3ccccc32)[nH]1,inactive,inactive,–,–,inactive,inactive,inactive,–,–
CCOC(=O)C1=C(C)NC(C)=C(C(=O)OC)C1c1cccc(Cl)c1Cl (configuration not stated),inactive,–,12.6 µM (active),12.6 µM (active),8.91 µM (active),15.8 µM (active),–,8.91 µM (active),–
Fc1ccc(C(c2ccc(F)cc2)N2CCN(C/C=C/c3ccccc3)CC2)cc1,inactive,–,3.98 µM (active),4.47 µM (active),12.6 µM (active),11.2 µM (active),12.6 µM (active),3.98 µM (active),inactive
CNC1(C)C2CCC(C2)C1(C)C (configuration not stated),inactive,inactive,inactive,12.6 µM (active),inactive,inactive,inactive,8.91 µM (active),–
